Source: the supplement of paper PMC11732987, “Enantioselective OTUD7B fragment discovery through chemoproteomics screening and high-throughput optimisation” (Communications Chemistry, 2025)

Experiments:
Test in all cases: log2 ratio of Biotin-Ahx-Ub-VS probe labelling (fragment/DMSO); higher = less target engagement (more negative = stronger competition), active = hit call of the paper (q ≤ 0.05, log2 ratio ≤ -1)
Conditions in all cases: compound concentration: 200 uM; treatment time: 3 h
USP9X = USP9X (UniProt Q93008)
Sequence of USP9X (Q93008 whole entry, the tested form may be a part): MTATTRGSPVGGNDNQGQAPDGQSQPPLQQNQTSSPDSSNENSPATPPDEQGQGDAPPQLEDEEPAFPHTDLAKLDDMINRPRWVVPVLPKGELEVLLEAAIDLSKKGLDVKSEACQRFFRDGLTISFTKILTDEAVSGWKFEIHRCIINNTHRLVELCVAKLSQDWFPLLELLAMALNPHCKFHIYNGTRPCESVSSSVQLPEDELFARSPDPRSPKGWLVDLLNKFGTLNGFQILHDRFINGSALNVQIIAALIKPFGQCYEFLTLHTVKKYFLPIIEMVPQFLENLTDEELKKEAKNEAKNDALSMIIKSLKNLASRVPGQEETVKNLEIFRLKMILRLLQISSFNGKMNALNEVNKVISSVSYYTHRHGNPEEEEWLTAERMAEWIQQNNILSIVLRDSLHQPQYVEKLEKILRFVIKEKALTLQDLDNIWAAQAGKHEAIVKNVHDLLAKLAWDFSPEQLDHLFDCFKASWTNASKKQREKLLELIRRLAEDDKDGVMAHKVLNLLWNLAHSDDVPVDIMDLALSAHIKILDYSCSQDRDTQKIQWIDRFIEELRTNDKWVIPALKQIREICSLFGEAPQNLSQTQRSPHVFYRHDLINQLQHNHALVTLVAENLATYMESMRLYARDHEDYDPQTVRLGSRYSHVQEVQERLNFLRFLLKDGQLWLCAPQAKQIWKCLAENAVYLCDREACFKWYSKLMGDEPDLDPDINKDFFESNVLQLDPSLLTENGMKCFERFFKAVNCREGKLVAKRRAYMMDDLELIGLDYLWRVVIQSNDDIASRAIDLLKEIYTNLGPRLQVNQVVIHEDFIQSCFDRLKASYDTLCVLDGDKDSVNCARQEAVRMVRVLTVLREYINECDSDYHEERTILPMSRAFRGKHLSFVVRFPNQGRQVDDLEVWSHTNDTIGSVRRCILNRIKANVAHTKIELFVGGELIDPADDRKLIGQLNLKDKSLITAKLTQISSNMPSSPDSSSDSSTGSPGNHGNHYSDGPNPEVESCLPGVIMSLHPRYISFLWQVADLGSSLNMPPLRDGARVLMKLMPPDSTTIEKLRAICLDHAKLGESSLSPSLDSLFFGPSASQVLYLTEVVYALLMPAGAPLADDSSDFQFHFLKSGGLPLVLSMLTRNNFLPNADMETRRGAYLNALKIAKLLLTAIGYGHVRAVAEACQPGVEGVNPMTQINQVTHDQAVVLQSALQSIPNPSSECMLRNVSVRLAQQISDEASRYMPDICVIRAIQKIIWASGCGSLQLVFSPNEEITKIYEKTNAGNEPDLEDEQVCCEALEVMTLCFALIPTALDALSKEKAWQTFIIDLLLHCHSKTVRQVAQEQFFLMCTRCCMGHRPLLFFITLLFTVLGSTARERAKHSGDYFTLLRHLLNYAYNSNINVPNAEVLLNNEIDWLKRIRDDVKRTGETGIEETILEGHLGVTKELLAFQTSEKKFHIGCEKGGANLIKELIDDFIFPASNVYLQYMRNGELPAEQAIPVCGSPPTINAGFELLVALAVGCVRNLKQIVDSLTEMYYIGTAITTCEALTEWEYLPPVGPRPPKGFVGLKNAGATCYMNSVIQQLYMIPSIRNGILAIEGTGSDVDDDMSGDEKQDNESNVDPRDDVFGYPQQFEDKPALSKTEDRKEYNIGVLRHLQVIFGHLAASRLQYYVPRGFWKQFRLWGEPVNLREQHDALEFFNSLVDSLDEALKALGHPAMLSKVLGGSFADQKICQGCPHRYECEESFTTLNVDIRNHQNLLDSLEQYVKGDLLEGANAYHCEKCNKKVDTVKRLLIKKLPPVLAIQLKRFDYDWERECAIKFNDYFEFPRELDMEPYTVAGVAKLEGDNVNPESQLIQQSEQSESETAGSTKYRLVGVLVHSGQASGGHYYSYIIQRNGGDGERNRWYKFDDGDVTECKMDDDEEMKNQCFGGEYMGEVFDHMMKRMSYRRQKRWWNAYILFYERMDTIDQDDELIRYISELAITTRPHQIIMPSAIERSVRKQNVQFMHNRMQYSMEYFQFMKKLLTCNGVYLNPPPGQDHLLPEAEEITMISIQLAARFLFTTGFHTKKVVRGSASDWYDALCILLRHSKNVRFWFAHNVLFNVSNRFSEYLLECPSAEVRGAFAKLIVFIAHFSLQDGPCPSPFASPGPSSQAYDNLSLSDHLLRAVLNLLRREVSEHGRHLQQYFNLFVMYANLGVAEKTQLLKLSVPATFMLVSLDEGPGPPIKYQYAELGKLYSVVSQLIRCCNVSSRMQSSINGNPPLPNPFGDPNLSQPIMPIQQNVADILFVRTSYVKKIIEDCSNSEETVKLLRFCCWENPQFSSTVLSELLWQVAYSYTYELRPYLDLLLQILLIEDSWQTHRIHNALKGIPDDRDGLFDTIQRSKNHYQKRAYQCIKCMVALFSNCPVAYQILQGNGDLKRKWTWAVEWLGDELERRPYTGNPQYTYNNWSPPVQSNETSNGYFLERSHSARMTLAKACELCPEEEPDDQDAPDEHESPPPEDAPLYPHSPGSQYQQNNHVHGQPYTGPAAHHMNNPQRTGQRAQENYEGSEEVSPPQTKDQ
Summary of the method: (§1)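 Labelled DUBs from HEK293T lysate were NeutrAvidin-enriched, digested with LysC and trypsin, and run by diaPASEF LC-MS/MS. Before that, each 495 µg sample in Tris/CHAPS/IGEPAL buffer with protease inhibitors was treated in triplicate with fragment at 200 µM or vehicle for 3 h, then with Biotin-Ahx-Ub-VS at 0.5 µM final for 1 h. Values are average log2 ratios of fragment over vehicle by unpaired t-test, based on global-median-normalised Spectronaut label-free quantities from proteins with ≥2 unique peptides.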

UniProt O00487 = target: UniProt O00487
Summary of the method: as §1

UniProt O00507 = target: UniProt O00507
Sequence of UniProt O00507 (O00507 whole entry): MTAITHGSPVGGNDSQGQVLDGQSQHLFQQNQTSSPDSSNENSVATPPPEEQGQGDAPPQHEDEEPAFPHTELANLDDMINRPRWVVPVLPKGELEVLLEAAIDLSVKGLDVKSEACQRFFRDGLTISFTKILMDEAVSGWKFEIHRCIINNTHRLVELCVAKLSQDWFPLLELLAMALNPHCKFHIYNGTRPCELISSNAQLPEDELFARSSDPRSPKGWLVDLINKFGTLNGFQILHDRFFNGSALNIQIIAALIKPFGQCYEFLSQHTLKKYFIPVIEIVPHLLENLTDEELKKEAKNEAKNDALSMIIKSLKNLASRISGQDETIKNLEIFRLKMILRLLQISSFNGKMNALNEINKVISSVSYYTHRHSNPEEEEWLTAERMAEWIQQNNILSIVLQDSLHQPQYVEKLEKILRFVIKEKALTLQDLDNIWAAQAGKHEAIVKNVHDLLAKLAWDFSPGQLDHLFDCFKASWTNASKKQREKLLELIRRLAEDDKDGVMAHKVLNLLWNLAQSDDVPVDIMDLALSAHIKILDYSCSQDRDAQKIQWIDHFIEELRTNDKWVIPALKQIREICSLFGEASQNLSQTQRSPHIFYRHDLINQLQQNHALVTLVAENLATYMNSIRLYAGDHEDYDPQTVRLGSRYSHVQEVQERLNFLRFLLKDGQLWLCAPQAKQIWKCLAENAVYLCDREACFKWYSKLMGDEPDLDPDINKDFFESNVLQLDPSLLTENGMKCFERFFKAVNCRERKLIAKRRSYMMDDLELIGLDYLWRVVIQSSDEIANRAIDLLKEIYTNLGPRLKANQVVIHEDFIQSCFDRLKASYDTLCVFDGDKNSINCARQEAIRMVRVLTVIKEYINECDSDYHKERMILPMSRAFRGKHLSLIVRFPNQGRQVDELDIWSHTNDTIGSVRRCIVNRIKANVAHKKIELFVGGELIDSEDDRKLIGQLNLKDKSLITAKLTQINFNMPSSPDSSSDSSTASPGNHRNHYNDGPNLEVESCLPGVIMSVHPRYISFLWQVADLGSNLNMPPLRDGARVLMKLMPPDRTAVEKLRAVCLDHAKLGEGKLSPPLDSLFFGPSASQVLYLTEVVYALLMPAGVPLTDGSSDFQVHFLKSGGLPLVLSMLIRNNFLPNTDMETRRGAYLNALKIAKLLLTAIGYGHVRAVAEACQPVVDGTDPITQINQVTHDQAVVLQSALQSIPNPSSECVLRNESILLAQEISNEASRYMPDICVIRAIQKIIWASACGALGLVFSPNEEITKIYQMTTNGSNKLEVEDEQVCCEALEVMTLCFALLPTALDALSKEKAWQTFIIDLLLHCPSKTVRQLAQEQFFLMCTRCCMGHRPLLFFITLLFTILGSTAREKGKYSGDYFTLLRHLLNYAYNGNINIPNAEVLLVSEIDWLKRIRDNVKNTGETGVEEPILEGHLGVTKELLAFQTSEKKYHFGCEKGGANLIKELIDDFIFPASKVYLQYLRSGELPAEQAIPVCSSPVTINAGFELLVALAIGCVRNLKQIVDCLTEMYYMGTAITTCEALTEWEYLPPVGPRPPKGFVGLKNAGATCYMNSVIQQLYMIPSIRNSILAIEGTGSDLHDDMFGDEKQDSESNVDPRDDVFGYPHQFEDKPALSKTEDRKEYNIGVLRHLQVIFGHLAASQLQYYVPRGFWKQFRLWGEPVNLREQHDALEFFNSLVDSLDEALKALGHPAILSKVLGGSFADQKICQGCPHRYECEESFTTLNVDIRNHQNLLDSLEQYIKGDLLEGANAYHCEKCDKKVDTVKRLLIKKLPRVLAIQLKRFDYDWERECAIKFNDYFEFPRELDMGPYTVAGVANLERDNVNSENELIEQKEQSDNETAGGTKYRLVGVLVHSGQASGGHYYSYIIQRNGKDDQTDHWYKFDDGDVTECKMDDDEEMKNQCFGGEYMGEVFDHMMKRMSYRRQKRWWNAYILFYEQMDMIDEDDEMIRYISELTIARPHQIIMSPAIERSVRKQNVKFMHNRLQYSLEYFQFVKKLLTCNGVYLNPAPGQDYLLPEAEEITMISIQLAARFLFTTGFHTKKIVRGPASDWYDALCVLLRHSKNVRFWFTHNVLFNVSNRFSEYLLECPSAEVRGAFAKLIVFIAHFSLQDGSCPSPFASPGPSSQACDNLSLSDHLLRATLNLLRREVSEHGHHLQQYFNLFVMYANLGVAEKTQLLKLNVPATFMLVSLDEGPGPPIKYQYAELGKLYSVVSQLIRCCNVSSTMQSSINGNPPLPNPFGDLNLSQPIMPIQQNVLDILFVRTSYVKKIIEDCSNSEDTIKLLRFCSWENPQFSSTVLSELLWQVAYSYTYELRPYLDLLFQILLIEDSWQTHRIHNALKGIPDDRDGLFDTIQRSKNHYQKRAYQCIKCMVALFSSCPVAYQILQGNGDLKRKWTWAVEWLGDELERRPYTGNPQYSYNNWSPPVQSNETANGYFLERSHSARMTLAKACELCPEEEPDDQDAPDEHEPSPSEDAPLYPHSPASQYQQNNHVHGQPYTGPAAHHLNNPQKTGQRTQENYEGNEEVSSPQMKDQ
Summary of the method: as §1

UniProt P51784 = target: UniProt P51784
Summary of the method: as §1

UniProt Q5T2D3 = target: T1, UniProt Q5T2D3
T1 sequence (whole entry): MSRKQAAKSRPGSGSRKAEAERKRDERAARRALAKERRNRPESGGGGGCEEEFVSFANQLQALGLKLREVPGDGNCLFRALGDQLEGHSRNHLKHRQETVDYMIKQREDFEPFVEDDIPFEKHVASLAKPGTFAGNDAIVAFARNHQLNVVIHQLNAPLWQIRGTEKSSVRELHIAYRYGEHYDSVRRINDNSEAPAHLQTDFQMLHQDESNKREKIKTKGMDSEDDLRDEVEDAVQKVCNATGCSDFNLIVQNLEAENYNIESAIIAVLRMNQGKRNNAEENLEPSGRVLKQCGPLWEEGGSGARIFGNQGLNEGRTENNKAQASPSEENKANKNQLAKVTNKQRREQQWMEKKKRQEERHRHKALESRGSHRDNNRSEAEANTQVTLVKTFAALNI
Summary of the method: as §1

UniProt Q8TE49 = target: T2, UniProt Q8TE49
T2 sequence (whole entry): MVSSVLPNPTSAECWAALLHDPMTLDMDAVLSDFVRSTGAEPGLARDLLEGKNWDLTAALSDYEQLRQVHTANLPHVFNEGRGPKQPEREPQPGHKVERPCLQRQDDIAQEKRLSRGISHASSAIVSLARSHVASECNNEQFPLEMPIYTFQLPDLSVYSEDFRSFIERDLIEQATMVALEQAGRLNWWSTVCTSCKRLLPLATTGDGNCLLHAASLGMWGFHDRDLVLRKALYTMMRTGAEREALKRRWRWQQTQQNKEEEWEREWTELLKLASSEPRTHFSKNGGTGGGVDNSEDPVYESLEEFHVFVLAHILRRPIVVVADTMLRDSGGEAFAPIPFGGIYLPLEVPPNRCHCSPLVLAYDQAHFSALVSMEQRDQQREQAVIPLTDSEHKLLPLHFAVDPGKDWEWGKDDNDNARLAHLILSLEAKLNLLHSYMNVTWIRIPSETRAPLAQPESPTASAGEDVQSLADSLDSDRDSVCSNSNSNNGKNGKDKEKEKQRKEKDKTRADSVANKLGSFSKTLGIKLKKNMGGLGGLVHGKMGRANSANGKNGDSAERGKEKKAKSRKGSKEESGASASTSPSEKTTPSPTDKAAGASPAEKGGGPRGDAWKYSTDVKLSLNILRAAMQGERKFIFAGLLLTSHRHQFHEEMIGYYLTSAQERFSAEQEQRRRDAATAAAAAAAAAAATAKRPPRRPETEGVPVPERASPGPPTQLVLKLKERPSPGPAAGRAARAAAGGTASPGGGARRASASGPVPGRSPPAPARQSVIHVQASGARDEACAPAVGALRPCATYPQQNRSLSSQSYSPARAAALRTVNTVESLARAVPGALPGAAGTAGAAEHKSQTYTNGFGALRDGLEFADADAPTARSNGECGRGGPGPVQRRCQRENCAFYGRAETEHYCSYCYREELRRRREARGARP
Summary of the method: as §1

UniProt Q9P2H5 = target: T3, UniProt Q9P2H5
T3 sequence (whole entry): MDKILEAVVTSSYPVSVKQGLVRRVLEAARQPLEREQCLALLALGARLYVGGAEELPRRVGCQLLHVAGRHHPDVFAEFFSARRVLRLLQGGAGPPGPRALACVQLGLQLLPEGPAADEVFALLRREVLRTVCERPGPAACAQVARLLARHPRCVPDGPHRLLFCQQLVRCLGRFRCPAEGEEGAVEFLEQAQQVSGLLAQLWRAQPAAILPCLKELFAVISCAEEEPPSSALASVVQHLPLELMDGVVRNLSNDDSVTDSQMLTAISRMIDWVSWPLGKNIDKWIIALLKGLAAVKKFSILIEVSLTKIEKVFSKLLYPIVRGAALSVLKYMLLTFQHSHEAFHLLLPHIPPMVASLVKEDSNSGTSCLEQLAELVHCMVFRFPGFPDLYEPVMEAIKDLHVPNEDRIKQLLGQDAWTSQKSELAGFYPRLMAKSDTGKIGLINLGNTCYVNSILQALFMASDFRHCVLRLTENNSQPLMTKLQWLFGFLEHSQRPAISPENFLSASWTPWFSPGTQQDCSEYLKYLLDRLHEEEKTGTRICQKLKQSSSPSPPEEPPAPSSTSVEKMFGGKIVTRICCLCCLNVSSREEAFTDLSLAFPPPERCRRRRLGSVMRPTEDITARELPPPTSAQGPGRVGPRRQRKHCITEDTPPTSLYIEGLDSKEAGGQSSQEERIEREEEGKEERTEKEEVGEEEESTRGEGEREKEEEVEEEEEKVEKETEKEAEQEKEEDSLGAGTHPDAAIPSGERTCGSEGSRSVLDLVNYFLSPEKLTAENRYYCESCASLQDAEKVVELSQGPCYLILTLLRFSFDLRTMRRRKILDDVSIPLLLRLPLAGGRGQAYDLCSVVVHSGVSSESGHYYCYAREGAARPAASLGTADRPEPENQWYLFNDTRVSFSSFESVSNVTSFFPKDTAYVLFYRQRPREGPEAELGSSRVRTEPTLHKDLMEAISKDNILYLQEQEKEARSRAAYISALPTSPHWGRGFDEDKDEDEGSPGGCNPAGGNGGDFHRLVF
Summary of the method: as §1

UniProt Q9UGI0 = target: T4, UniProt Q9UGI0
T4 sequence (whole entry): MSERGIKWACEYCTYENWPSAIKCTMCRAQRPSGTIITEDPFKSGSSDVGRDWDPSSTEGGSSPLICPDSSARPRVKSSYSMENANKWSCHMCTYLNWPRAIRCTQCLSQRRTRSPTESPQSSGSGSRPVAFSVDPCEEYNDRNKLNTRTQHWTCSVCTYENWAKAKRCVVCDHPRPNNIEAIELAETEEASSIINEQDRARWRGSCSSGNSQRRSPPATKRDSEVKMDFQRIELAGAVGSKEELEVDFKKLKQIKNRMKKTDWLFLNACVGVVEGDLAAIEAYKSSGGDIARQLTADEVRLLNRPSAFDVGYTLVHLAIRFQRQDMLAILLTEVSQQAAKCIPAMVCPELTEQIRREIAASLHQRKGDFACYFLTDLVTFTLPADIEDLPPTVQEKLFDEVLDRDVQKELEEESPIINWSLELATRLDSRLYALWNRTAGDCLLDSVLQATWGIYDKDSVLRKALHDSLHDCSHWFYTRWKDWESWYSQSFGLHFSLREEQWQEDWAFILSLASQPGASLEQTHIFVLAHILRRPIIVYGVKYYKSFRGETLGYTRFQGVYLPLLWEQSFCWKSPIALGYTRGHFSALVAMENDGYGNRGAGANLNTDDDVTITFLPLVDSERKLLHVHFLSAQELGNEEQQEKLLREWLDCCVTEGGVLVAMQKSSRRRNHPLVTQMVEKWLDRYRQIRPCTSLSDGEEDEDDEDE
Summary of the method: as §1

YOD1 = target: T5, YOD1 (UniProt Q5VVQ6)
T5 sequence (whole entry): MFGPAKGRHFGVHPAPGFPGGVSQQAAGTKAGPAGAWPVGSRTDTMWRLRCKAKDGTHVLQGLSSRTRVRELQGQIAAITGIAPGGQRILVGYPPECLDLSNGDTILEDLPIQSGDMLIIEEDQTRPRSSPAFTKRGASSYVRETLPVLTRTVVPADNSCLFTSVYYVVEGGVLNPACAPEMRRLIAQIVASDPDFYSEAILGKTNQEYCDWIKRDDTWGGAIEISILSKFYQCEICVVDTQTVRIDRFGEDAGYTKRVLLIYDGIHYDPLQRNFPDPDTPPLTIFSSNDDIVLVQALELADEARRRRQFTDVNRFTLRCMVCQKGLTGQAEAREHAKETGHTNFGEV
Summary of the method: as §1

Measured: log2 ratio of Biotin-Ahx-Ub-VS probe labelling

Cl.O=C(CCl)N1CCCC(c2ncc[nH]2)C1 (centres undefined)
inactive: USP9X -0.121 | UniProt O00487 -0.0974 | UniProt O00507 0.0496 | UniProt P51784 0.000136 | UniProt Q5T2D3 -0.124 | UniProt Q8TE49 -0.0422 | UniProt Q9P2H5 0.113 | UniProt Q9UGI0 -0.517 | YOD1 -0.0255
